# From PubChem BioAssay
# Only some compounds are listed: those with a hit (about 10% of all), similar ones and a draw of the others.
# ALDH1A1 inh: qHTS Assay for Inhibitors of Aldehyde Dehydrogenase 1 (ALDH1A1). Aldehyde dehydrogenase 1A1 (Homo sapiens), P00352. Purified ALDH1A1, NADH fluorescence, propionaldehyde substrate. Potency, µM (titrated, usually from 75.3 µM), inactives show top-dose activity, negative = inhibition, most hits filed as inhibitors. hit rate 7.3% among 220,000. AID 1030, 2008;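 also: potency is read from the fitted curve at half-maximal effect; plate controls were no enzyme wells and a reference inhibitor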
# HPGD inh: qHTS Assay for Inhibitors of HPGD (15-Hydroxyprostaglandin Dehydrogenase) | purified HPGD, NADH fluorescence kinetic, PGE2 substrate | Potency, µM, for inactives: at the top dose activity change, negative = inhibition, most hits filed as inhibitors | hit rate 4.3% among 150,000 | AID 894, 2007; also: potency is read from the fitted curve at half-maximal effect
#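 NADH formation kinetics: reaction with 30 uM PGE2 and 1 mM NAD+ (final), 20 nM enzyme, Tris-HCl pH 8 with Tween 20, after 15 min compound preincubation at room temperature. Fluorescence change, last versus first of five reads.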
# LMNA splice mod: qHTS Assay for Modulators of Lamin A Splicing. HeLa LMNA splicing GFP/RFP minigene ratio, 48 h. Potency, µM (doses to about 46.1 µM), inactives show at the highest dose ratio change, negative = inhibition, hits mostly inhibitors. hit rate 0.01% among 200,000. AID 1487, 2009; active = well fitted inhibition curve with a large enough effect in the signal ratio, with a control signal flat, not every such curve was filed as active; inconclusive = small, poorly fitted or top-dose-only effect, or effect the other way, or a change in a side signal; the % refers to the signal ratio; also: potency is read from the fitted curve at half-maximal effect
#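 S3 HeLa cells stably expressing lamin A-EGFP splicing minigene plus DsRed2, 600 cells/well, 48 h compound exposure at 37C. Laser-scanning cytometry; analysed as GFP (500-530 nm)/RFP (575-640 nm) total intensity ratio; 0.5% DMSO vehicle.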
# 12-hLO inh: qHTS Assay for Inhibitors of 12-hLO (12-human lipoxygenase). Polyunsaturated fatty acid lipoxygenase ALOX12 (Homo sapiens), P18054. purified 12-hLO, xylenol orange hydroperoxide absorbance. Potency, µM (highest dose often 57.1 µM), without a hit: at the top dose activity change, negative = inhibition, actives largely listed as inhibitors. hit rate 0.12% among 150,000. AID 1452, 2008; active = well fitted inhibition curve with a large enough effect; inconclusive = small, poorly fitted or top-dose-only effect; also: potency is read from the fitted curve at half-maximal effect; nearly all actives have a fitted effect of over 55% in size
# Target sequence (P18054 whole entry, looked up): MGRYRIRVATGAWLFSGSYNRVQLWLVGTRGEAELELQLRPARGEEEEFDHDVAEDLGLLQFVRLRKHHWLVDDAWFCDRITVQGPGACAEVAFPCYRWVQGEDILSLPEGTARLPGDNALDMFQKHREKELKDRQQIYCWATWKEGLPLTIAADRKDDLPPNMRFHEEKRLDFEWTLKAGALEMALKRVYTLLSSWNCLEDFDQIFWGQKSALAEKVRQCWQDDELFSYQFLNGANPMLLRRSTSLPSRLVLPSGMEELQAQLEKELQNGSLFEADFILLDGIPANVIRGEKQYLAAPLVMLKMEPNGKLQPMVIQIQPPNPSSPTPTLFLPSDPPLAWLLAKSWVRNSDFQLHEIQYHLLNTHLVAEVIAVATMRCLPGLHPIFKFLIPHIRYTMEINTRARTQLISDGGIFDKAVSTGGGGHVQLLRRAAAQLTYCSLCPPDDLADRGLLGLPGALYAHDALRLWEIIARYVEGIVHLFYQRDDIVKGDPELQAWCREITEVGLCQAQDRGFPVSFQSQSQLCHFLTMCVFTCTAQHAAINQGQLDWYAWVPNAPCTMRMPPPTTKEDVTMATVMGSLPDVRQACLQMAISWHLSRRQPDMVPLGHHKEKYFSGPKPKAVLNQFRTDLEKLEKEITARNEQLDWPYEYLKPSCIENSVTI
#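 Purified human 12hLO (150 nM), preincubated 15 min with compound, then 40 uM arachidonic acid for 30 min, room temperature, Hepes pH 7.0 with 0.01% Triton X-100. Hydroperoxide detected by ferrous iron/xylenol orange; 573/405 nm absorbance ratio gives reaction progress.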
# PNC inhibitor: High Content Assay for Compounds that inhibit the Assembly of the Perinucleolar Compartment. PC3M PTB-GFP, PNC prevalence imaging, 16 h; active compounds read low. activity change (PNC), negative = inhibition, % at 10 µM. hit rate 3.1% among 140,000;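 active = readout at or below -70, meaning at least 70% loss of cells showing the perinucleolar compartment, a nuclear body marking cancer cells; inconclusive = readout between -30 and a set limit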;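 also: plate controls were DMSO wells for no effect and camptothecin positive control wells for full effect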
#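 Compounds are pinned in duplicate onto adhered PC3M cells stably expressing GFP-tagged PTB and incubated 16 h at 37 C. Cells are then fixed, nuclei stained with Hoechst, and PNC-positive cells counted.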
# * = called active by the depositor; ? = inconclusive; . = no result given; [ ] = dose if it differs, or a comment. Unless noted, calls follow the shape of the dose curve; as a rule, active = well fitted inhibition curve with a large enough effect (not every such curve was filed as active); inconclusive = small, poorly fitted or top-dose-only effect, or another doubt; inactive = no such curve, though single readings can be large or run the other way. Unless noted, % is scaled to controls: 0 for no effect and ±100 for the full control effect.
SMILES,ALDH1A1 inh,HPGD inh,LMNA splice mod,12-hLO inh,PNC inhibitor
O=C(COC(=O)CCCN1C(=O)c2cccc3cccc(c23)C1=O)Nc1cccc(C(F)(F)F)c1,?,?,?,0%,-106*
Cc1cccc(-c2nc(CS(=O)CC(=O)N3CCc4ccccc4C3)c(C)o2)c1 (configuration not stated),?,?,-8%,-3%,-106*
O=C(CCSCc1cccc(Cl)c1)NCCc1ccccc1,?,8.9µM*,-4%,-7%,29
O=C(NC1CCCCCC1)C(=S)NCc1ccccc1,25µM*,.,.,.,.
CC(C)C[C@@H](NC(=O)OCC1c2ccccc2-c2ccccc21)C(=O)O,13µM*,-4%,.,-1%,.
O=C(O)c1cccc(C[C@H](Br)C(=O)O)c1,-1%[13.5 µM],-10%,.,-2%[11.4 µM],.
C=CCSc1nc2c(c(=O)[nH]c(=O)n2C)n1C(C)C,3.2µM*,18µM*,11%,-5%,-8
O=C(COC(=O)c1cc(Br)ccc1Cl)NC1CCCC1,-5%,.,-16%[46 µM],.,.
CCCC(=O)c1c[nH]c(C(=O)NCc2cccnc2)c1,28µM*,.,.,.,.
COc1cccc(C(=O)NCC(c2ccc(N(C)C)cc2)N2CCc3ccccc32)c1OC (configuration not stated),.,.,-25%[46 µM],.,.
O=C(Nc1cccc(F)c1)N1CCCC2(CCN(C(=O)c3ccco3)CC2)C1,?,-18%,.,2%,.
CCS(=O)(=O)c1ccc(O)c(NC(=O)c2cc(OC)c(OC)c(OC)c2)c1,16µM*,-17%,-5%,4%,?
CCOC(=O)c1cnc(N(C)C)nc1SC(=N)N,?,-18%,.,1%[11.4 µM],.
CCN(CC)CCNC(=O)c1cc(Sc2nnc(C)s2)nc2ccccc12,9%,1.3µM*,-20%,2%,-22
COc1ccc(C(=O)NCC(c2ccc3c(c2)OCO3)N2CCN(C)CC2)cc1OC (configuration not stated),.,.,-7%[46 µM],.,.
COc1ccccc1-c1nc(S(=O)(=O)c2ccc(Cl)cc2)c(N(C)C)o1,24µM*,-6%,3%,-4%,1
O=C(O)CCN1C(=O)c2ccc(NC(=O)CSc3ccccc3)cc2C1=O,?,20µM*,-11%,-4%,-26
CC(=O)N1CCCc2cc(S(=O)(=O)NC(C(=O)NC(C)c3ccccc3)C(C)C)ccc21 (configuration not stated),3.2µM*,-4%,?,-4%,?
O=C(NC(=S)N1CCCc2ccccc21)c1ccc(Cl)cc1,-174%,?,?,-2%,-107*
CC1CCN(S(=O)(=O)c2ccc(NC(=S)NC(=O)c3ccc(Cl)cc3)cc2)CC1,4µM*,-18%,-2%,5%,31
COC(=O)C(Cc1ccc(O)cc1)NC(=O)c1ccccc1 (configuration not stated),3%,-2%,7%,0%,?
Cc1nn(-c2ccccc2)c2ncc(C(=O)c3cc(Cl)ccc3O)cc12,-4%,16µM*,?,-1%,-28
COc1ccccc1CN1CCNC(=O)C1CC(=O)NCCC1=CCCCC1 (configuration not stated),25µM*,.,?,.,.
O=C(CSc1n[nH]c(-c2ccco2)n1)Nc1sc2c(c1C(=O)Nc1ccccc1)CCCC2,-3%,-7%,5%,-2%,9
CCOC(=O)Nc1ccc(C(=O)NCC2CCCO2)cc1 (configuration not stated),0%,16µM*,5%,-5%,-1
SMILES,ALDH1A1 inh,HPGD inh,LMNA splice mod,12-hLO inh,PNC inhibitor
Cc1cc(SCC(=O)N/N=C/c2ccc(O)c(O)c2)c(C)cc1Br,5%,2.8µM*,-6%,?,31
Cc1ccc(OCC(=O)Nc2nnc(S(=O)(=O)N3c4ccccc4CC3C)s2)cc1 (configuration not stated),.,.,0%[46 µM],.,.
CC1CCN(c2ccc(C=O)o2)CC1,14µM*,.,-8%[46 µM],.,.
COc1cccc(OCC(=O)Nc2nnc3n2CCS3)c1,.,.,2%[46 µM],.,.
CN1C(=O)Cc2cc(S(=O)(=O)N3CCN(c4ccccc4F)CC3)ccc21,.,.,9%[46 µM],.,.
CCN(CC)C(=O)CSc1ccc(C(F)(F)F)cc1[N+](=O)[O-],5%,-6%,6%,-1%,-3
Cc1cc(C(=O)O)cc(S(=O)(=O)N2CCOCC2)c1C,10%,-3%,-5%,0%,-87*
O=C(O)CCC(=O)c1cccc2ccccc12,-1%,-20%,-9%,1%,-25
CCCCn1c(SCC(=O)c2ccc(OCC)cc2)nc2cc(S(N)(=O)=O)ccc21,35µM*,-9%,18%,-12%,38
O=C1OC2(CCCCC2)OC(=O)C1=CNc1nccs1,?,1%,3%,-2%,48
COc1cccc(CNS(=O)(=O)c2cc3[nH]c(=O)c(=O)[nH]c3cc2C)c1,.,.,7%[46 µM],.,.
Cc1cc2n(n1)SC(Nc1cccc3ccccc13)N2 (configuration not stated),13µM*,-21%,-10%,?,-18
Cc1ccc(C(=O)CCNc2ccc(Br)cc2)o1,11µM*,-10%,-1%,-8%,-23
O=C(Cc1cccs1)N1CCN(C(=O)C2CCCO2)CC1 (configuration not stated),?,-2%,6%,-5%,-120*
CC(C)(C)OC=O,6%,-16%,.,3%,.
COc1cc2[nH]c(=S)n(C3CC3)c(=O)c2cc1OC,28µM*,.,-8%[46 µM],.,.
C[C@@H]1CC[C@@H]2C(=O)N3[C@@H](CC[C@@H](C)[C@@H]3c3ccc(-c4ccco4)cc3)C(=O)N2[C@H]1c1ccc(-c2ccco2)cc1,-13%[13.5 µM],.,.,.,.
CCOC(=O)c1c(NC(=O)CSc2n[nH]c(CNc3ccccc3)n2)sc(C)c1C,1%,-16%,13%,2%,-16
O=c1c2ccccc2nc(-c2ccccc2)n1CCN1CCOCC1,13µM*,-3%,8%,8%,-10
CC(C)(c1ccccc1)c1ccc(OCCCN2CCNCC2)cc1,16µM*,.,.,.,.
COc1ccccc1N1CCN(C(=O)c2nn(-c3ccc(C)cc3)c(=O)n(C)c2=O)CC1,.,.,3%[46 µM],.,.
CCN(C(=O)COC(=O)c1ccccc1SCC(=O)NC1CCCCCCC1)C1CCS(=O)(=O)C1 (configuration not stated),?,?,-3%,0%,-112*
COC(=O)C1CCN(C(c2ccccc2Cl)c2sc3nc(-c4ccco4)nn3c2O)CC1 (configuration not stated),.,.,-11%[46 µM],.,.
O=C1c2cccc(OCC(=O)N3N=C(c4cccs4)CC3c3ccc(F)cc3)c2CCN1Cc1cccnc1 (configuration not stated),?,?,?,2%,3
O=C(CC1COc2ccccc2O1)NCc1ccccc1 (configuration not stated),-6%,-23%,-7%,-3%,0
